Records with an inconclusive call do not appear. Activity calls are given as the source filed them. How the source made its calls: active means hit-call score of the fitted dose curve at least 0.9, where 1 is the maximum; inconclusive means response in the unintended direction; inactive means score below 0.9.

This assay in a line: TOX21_TRB_BLA_Agonist_Followup_viability: Viability Assessment in the Tox21 Thyroid Hormone Receptor beta Agonism Beta-lactamase (BLA) Follow-Up Assay (AID 2283956). An excerpt:
The GeneBLAzer TRb-UAS-bla HEK293T assay kit for human TRb (ThermoFisherScientific Catalog No. K1684) was used as a secondary assay for specificity (TRb-bla). This assay contained the ligand-binding domain (LBD) of the human TRb fused to the DNA-binding domain of GAL4 stably integrated in the GeneBLAzer UAS-bla HEK293Tcell line. The reporter gene, b-lactamase, is under the transcriptional control of a UAS that binds the GAL4 DNA-binding domain. A cell viability assay was run in parallel for these cells as well using the CellTiter-Glo viability assay kit.TOX21_TRB_BLA_Agonist_Followup_viability is a component of the TOX21_TRB_BLA_Agonist_Followup assay. This component measures cell viability using the CellTiter-Glo Luciferase-coupled ATP quantitation.The assay component endpoint TOX21_TRB_BLA_Agonist_Followup_viability was analyzed with bidirectional fitting relation to DMSO as the negative control and baseline of activity. Using a type of viability reporter, loss-of-signal activity can be used to understand changes in viability. To generalize the intended target to other relatable targets, this assay endpoint is annotated to cell cycle, where the subfamily is cytotoxicity.
Cell Media Required: Growth (90% DMEM/F-12, 10% Fetal Bovine Calf Serum, 100U/ml Penicillin, 100 ug/ml Streptomycin), Assay (10ng/mL sodium selenite, 10 ug/mL humanapo-transferrin, 10 uM ethanolamine, 10 ug/mL insulin, 500 ug/mL bovine serum albumin (BSA))Assay Protocol: TRb-bla cells were dispensed at 3,000 cells/well in 5 uL of the assay medium containing phenol red-free DMEM with 2% charcoal-stripped FBS in 1,536-well black-wall/clear-bottom plates using an FRD. After 5-h incubation at 37C/5% CO2 for cell attachment to the well bottom, 23nL of follow-up compounds dissolved in DMSO, 11 concentrations in triplicate, and the positive control (T3; agonist format) were transferred to the assay plates using a Pintool station. The assay plates were incubated at 37C/5% CO2 for 18h. One microliter LiveBLAzer FRET-B/G CCF4-AM substrate was added to each well using an FRD. After 2-h incubation at room temperature, the fluorescence intensity was measured using an Envision plate reader. Data were expressed as the ratio of 460:530nm. The cytotoxicity of the compounds was measured in the same plates by adding 4 uL of CellTiter-Glo reagent to each well and incubating the plates at room temperature for 30 min. The luminescence intensity was measured using a ViewLux plate reader.For the luciferase reporter gene assay, 5 uL/well (agonist format) and 4 uL/well (antagonist format) ONE-Glo reagent (Promega Corporation) was added using an FRD and after 30-min incubation at room temperature, the luminescence intensity was measured using a ViewLux plate reader. Data were expressed as relative fluorescence units (cell viability assay) and relative luminescence units (luciferase reporter assay).
Regarding `CC1=C(/C=C/C(C)=C\C=C\C(C)=C\C(=O)O)C(C)(C)CCC1`, the molecule was classed as inactive.
Turning to `COc1cc(C)c(/C=C/C(C)=C/C=C/C(C)=C/C(=O)O)c(C)c1C`, the molecule was classed as inactive.
As for `CSCC[C@H](NC(=O)[C@H](Cc1ccc(OS(=O)(=O)O)cc1)NC(=O)[C@@H](N)CC(=O)O)C(=O)NCC(=O)N[C@@H](Cc1c[nH]c2ccccc12)C(=O)N[C@@H](CCSC)C(=O)N[C@@H](CC(=O)O)C(=O)N[C@@H](Cc1ccccc1)C(N)=O`, the entry is “inactive”; as for `Nc1ccc(S(=O)(=O)Nc2nccs2)cc1`, “inactive”.
For the molecule `N[C@@H](Cc1ccc(Oc2cc(I)c(O)c(I)c2)c(I)c1)C(=O)O`, the outcome was inactive.
Turning to `Nc1ccc(S(N)(=O)=O)cc1`, the result was inactive.
As for `CCC(C)c1cc(C(C)(C)C)c(O)c(C(C)(C)C)c1` (stereo not given), the entry is “inactive”; as for `CCNc1nc(N)nc(Cl)n1`, “inactive”; as for `CC1=C(/C=C/C(C)=C/C=C/C(C)=C/C(=O)O)C(C)(C)CCC1`, “inactive”.
As for `C=C(c1ccc(C(=O)O)cc1)c1cc2c(cc1C)C(C)(C)CCC2(C)C`, the entry is “inactive”; as for `O=C(c1ccccc1)c1ccc(O)cc1O`, “inactive”; as for `CCCCCCC(C)O` (stereo not given), “inactive”.
As for `C[C@]12CC[C@H]3C(=CCc4cc(O)ccc43)[C@@H]1CCC2=O`, the entry is “inactive”.
Consider `CC(=O)Nc1ccc(C(=O)CCl)cc1`, for which the molecule was called inactive.
`Nc1ncn([C@H]2C[C@H](O)[C@@H](CO)O2)c(=O)n1`: the molecule was classed as inactive.
As for `CC(C)=CCC/C(C)=C\CO`, the entry is “inactive”; as for `N[C@@H](Cc1cc(I)c(Oc2cc(I)c(O)c(I)c2)c(I)c1)C(=O)O`, “inactive”; as for `CC(C)CCCCCCCOC(=O)c1ccccc1C(=O)OCCCCCCCC(C)C`, “inactive”.
As for `OCCCCC(O)CO` (stereo not given), the entry is “inactive”; as for `CCCCCCCCCCC`, “inactive”.
As for `C=C(NC(=O)C(=C)NC(=O)c1csc(C2=NC3c4csc(n4)C4NC(=O)c5csc(n5)C(C(C)(O)C(C)O)NC(=O)C5CSC(=N5)/C(=C/C)NC(=O)C(C(C)O)NC(=O)c5csc(n5)C3(CC2)NC(=O)C(C)NC(=O)C(=C)NC(=O)C(C)NC(=O)C(C(C)CC)NC2C=Cc3c(C(C)O)cc(nc3C2O)C(=O)OC4C)n1)C(N)=O` (stereo not given), the entry is “inactive”; as for `O=C(O)CCCCCCNC1c2ccccc2CCc2ccccc21`, “inactive”.
Consider `CCCCCCC(O)CO` (stereo not given), for which the result was inactive.
As for `CC1=C(/C=C/C(C)=C/C=C/C(C)=C\C(=O)O)C(C)(C)CCC1`, the entry is “inactive”.
With `CCCN(CCC)C(=O)SCC`, the call was inactive.
As for `O=C(O)Cc1cc(I)c(Oc2ccc(O)c(I)c2)c(I)c1`, the entry is “inactive”.
Take `Cc1cc(C)nc(NS(=O)(=O)c2ccc(N)cc2)n1`: the molecule was called inactive.
As for `Cc1cc(-n2c(=O)[nH]c(=O)n(C)c2=O)ccc1Oc1ccc(S(=O)(=O)C(F)(F)F)cc1`, the entry is “inactive”.
Turning to `NCC(=O)CCC(=O)O`, the result was inactive.
For the molecule `CC(CCO)CCCC(C)(C)O` (stereo not given), the molecule was classed as inactive.
As for `CC(=O)OCCC(C)CC(C)(C)C` (stereo not given), the entry is “inactive”.
As for `CC(C)(C)CC(C)(C)c1ccc(O)c(Cc2ccc(Cl)cc2Cl)c1`, the entry is “inactive”.
Regarding `CC(C)CC(=O)O`, the call was inactive.
As for `O=C(O)Cc1cc(I)c(Oc2cc(I)c(O)c(I)c2)c(I)c1`, the entry is “inactive”.
As for `COC(=O)c1ccc(I)cc1S(=O)(=O)NC(=O)Nc1nc(C)nc(OC)n1`, the entry is “inactive”; as for `NC(CO)(CO)CO`, “inactive”; as for `O=Cc1ccccc1S(=O)(=O)O`, “inactive”.
As for `O=c1[nH]cnc2c1ncn2[C@H]1CC[C@@H](CO)O1`, the entry is “inactive”; as for `C[Si](C)O[Si](C)(C)O[Si](C)(C)O[Si](C)C`, “inactive”.
On to `COc1ccc(OC)c([C@@H](O)[C@H](C)N)c1`, for which the molecule was called inactive.

Values taken from PubChem BioAssay (EPA / NIEHS).
